Experimental findings from PubChem BioAssay (Tox21) are described below.

The structures appear in SMILES notation. “And” between values parts separate entries of the source, which are not always exact repeats. Equal entries are not always repeated. Results filed as inconclusive are left out. More than one record can exist for a structure, and the calls need not agree. The source made the active and inactive calls. Unless noted, calls come from the whole dose curve.

Assay [1] can be described thus: Nuclear factor erythroid 2-related factor 2/antioxidant responsive element (Nrf2/ARE) small molecule agonists: qHTS cell viability counter screen in human keratinocytes (AID 1919968; active = well fitted cell-killing curve with a large enough effect in the repeat runs; note: nearly all actives have a fitted effect of over 55% in size; note: potency is the fitted concentration of half-maximal effect). Put shortly:
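Parallel cytotoxicity read: KeratinoSens HaCaT cells, compound treatment 23 h, viability by CellTiter-Fluor fluorescence 1 h post-reagent.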

Assay [2] is described as follows: Nuclear factor erythroid 2-related factor 2/antioxidant responsive element (Nrf2/ARE) small molecule agonists: luciferase reporter gene qHTS assay in human keratinocytes (AID 1919969). Note: nearly all actives have a fitted effect of over 35% in size. Note: potency is the fitted concentration of half-maximal effect. Background: A reporter such as luciferase makes a cellular process visible.
For assay [3], the target named is Gonadotropin-releasing hormone receptor (Homo sapiens) (UniProt P30968). As to the kind of experiment: Human gonadotropin-releasing hormone receptor (GnRHR) small molecule agonists, calcium flux assay in GnRHR-HEK293 cells (AID 1920063). Note: nearly all actives have a fitted effect of over 35% in size. Note: potency is the fitted concentration of half-maximal effect. Put shortly:
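Calcium flux, agonist mode, human GnRHR stably integrated in HEK293; dye 1 h at 37 C before compound; Ex/Em=480/540 kinetic read, 3 min; 15 concentrations, triplicate.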

The nature of assay [4]: G protein-coupled receptor (GPCR) small molecule agonists, calcium flux assay: HEK293 wild type cell line counter screen (AID 1920065). In a few lines: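 Non-specific calcium responders were flagged by adding DMSO-dissolved compounds to dye-loaded cells and reading 480/540 nm fluorescence each second for 3 min; ATP served as positive control.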
On the technique in general: A change in cytosolic calcium serves as a functional read-out for many receptors and channels.

A short description of assay [5]: p53 small molecule agonists, cell-based qHTS assay with rat liver microsomes (AID 1963578). In a few lines: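 With rat liver microsomes and NADPH present (0.5 mg/mL final each), p53RE-bla cells are treated with compound for 16 h at 37 C. LiveBLAzer detection mixture is then applied for 2 h at room temperature in the dark.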
Assay [6] can be described thus: p53 small molecule agonists, cell-based qHTS assay with human liver microsomes: qHTS cell viability counter screen (AID 1963579). Note: nearly all actives have a fitted effect of over 45% in size. Note: potency is the fitted concentration of half-maximal effect. Put shortly:
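In this multiplexed counter screen, the reporter plates were subsequently treated with CellTiter-Glo so that cell viability, reflected by luminescence, could be recorded for p53RE-bla cells dosed 16 h with compounds under microsomal activation (HLM and NADPH).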
A general note: In qHTS, concentration-response curves come from the screen itself.

A short description of assay [7]: p53 small molecule agonists, cell-based qHTS assay with rat liver microsomes: qHTS cell viability counter screen (AID 1963580). Note: nearly all actives have a fitted effect of over 45% in size. Note: potency is the fitted concentration of half-maximal effect. In a few lines: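 Cytotoxicity counter screen: intracellular ATP read by CellTiter-Glo luminescence in the p53 reporter wells. HCT-116 p53RE-bla cells were treated for 16 h at 37 C alongside rat liver microsomes and NADPH, each 0.5 mg/mL final.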

The nature of assay [8]: p53 small molecule agonists, cell-based qHTS assay: qHTS cell viability counter screen (AID 1963581). Note: nearly all actives have a fitted effect of over 45% in size. Note: potency is the fitted concentration of half-maximal effect. Put shortly: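 Multiplexed with the reporter read, a CellTiter-Glo step (30 min, room temperature) gauges ATP-based viability of HCT-116 p53RE-bla cells after 16 h compound incubation at 37 C.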
A short description of assay [9]: p53 small molecule agonists, cell-based qHTS assay (AID 1963582; active = well fitted activation curve with a large enough effect in the signal ratio in the repeat runs, not every such curve was filed as active; the % refers to the signal ratio). In a few lines:
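Beta-lactamase reporter cells (p53RE-bla) treated with compounds for 16 h at 37 C; FRET substrate, 2 h, room temperature; fluorescence intensity.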

Assay [10] concerns the target 5-hydroxytryptamine receptor 2A (Homo sapiens) (UniProt P28223). Description: 5-hydroxytryptamine receptor 2A (HTR2A) small molecule antagonists, cell-based qHTS assay (AID 1963586). Note: nearly all actives have a fitted effect of over 45% in size. Put shortly: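 CHO cells stably expressing human HTR2A were plated for 18 h at 37 C, then loaded with calcium dye for 1 h. Compounds were preincubated 5 min at room temperature before DOI (4 nM solution) was added. Kinetic fluorescence was read for 3 min.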

The target is the same in assay [11]. As to the kind of experiment: 5-hydroxytryptamine receptor 2A (HTR2A) small molecule agonists, cell-based qHTS assay (AID 1963587). Note: nearly all actives have a fitted effect of over 30% in size. Put shortly:
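Kinetic calcium-flux fluorescence (2 min, 1 sec intervals) after compound addition in agonist mode. HTR2A-CHO cells were cultured 18 h, then dye-loaded 1 h at 37 C.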

For assay [12], the target named is Muscarinic acetylcholine receptor M1 (Homo sapiens) (UniProt P11229). As to the kind of experiment: Cholinergic receptor muscarinic 1 (CHRM1) small molecule agonists, cell-based qHTS assay (AID 1963589). Note: nearly all actives have a fitted effect of over 35% in size. Note: potency is the fitted concentration of half-maximal effect. In a few lines:
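qHTS, 15-point titration, 3 independent runs: compounds pin-transferred onto dye-loaded CHRM1-CHO cells (human M1), calcium fluorescence followed every second to detect agonism.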

The nature of assay [13]: cAMP Responsive Elements (CRE) small molecule agonists, cell-based qHTS assay (AID 1963590). In a few lines:
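Quantitative HTS for CRE agonists: HEK 293T CRE-bla cells, overnight plating, 3 h compound incubation at 37 C/5% CO2, then 2 h room-temperature LiveBLAzer B/G FRET substrate loading.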

Assay [14] in a line: cAMP Responsive Elements (CRE) small molecule antagonists, cell-based qHTS assay (AID 1963591; active = well fitted inhibition curve with a large enough effect in the signal ratio in the repeat runs, not every such curve was filed as active; the % refers to the signal ratio). In a few lines: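 Fluorescence intensity from cleaved LiveBLAzer B/G substrate (2 h, room temperature) quantified CRE-bla activity in HEK 293T cells exposed 3 h to compound with 0.25 uM final NKH477.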
For assay [15], the target named is Beta-2 adrenergic receptor (Homo sapiens) (UniProt P07550). As to the kind of experiment: Adrenergic beta2 receptor (ADRB2) small molecule antagonists, cell-based qHTS assay (AID 1963592). Note: series mostly up to about 92 µM; nearly all actives have a fitted effect of over 50% in size. In a few lines: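 Assay format: CHO-ADRB2 cells, 18-20hr seeding at 37C/5% CO2, then compound plus 1nM isoproterenol agonist mix for 0.5hr RT. Homogeneous time-resolved fluorescence cAMP detection after 1hr, expressed as 665/615 nm ratio.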

Assay [16] shares this target. Description: Adrenergic beta2 receptor (ADRB2) small molecule agonists, cell-based qHTS assay (AID 1963593).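 Note: CHO cells stably overexpressing human ADRB2.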 In a few lines: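 CHO cells stably over-expressing ADRB2 were plated overnight at 37C, then dosed with compounds plus a stimulation mix containing 100uM IBMX and 25uM Ro-20-1724 for 0.5hr at room temperature. cAMP was measured by HTRF competition, 1hr.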
Assay [17] addresses D(2) dopamine receptor (Homo sapiens) (UniProt P14416). As to the kind of experiment: Dopamine D2 receptor (DRD2) small molecule agonists, cell-based qHTS assay (AID 1963594). Note: nearly all actives have a fitted effect of over 35% in size. In a few lines:
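cAMP accumulation in DRD2-HEK293 cells measured by HTRF after 1 h detection; compounds added 10 min before NKH477 (200nM […]) forskolin-analogue stimulation, 30 min at room temperature, with Ro20-1724 present at 0.1 mM final.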

For assay [18] the target is unchanged. Description: Dopamine D2 receptor (DRD2) small molecule antagonists, cell-based qHTS assay (AID 1963595; active = well fitted inhibition curve with a large enough effect in the signal ratio in the repeat runs, with a control signal flat; the % refers to the signal ratio; note: potency is the fitted concentration of half-maximal effect). In a few lines:
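DRD2-HEK293; 0.1 mM Ro20-1724; cpd 10 min RT; NKH477 200 nM + quinpirole 12 nM, 30 min RT; HTRF cAMP (cAMP-d2/anti-cAMP cryptate), 665/620 nm ratio after 1 h.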

Assay [19] has as its target Muscarinic acetylcholine receptor M1 (Homo sapiens) (UniProt P11229). As to the kind of experiment: Cholinergic receptor muscarinic 1 (CHRM1) small molecule antagonists, cell-based qHTS assay (AID 1963588). Note: nearly all actives have a fitted effect of over 40% in size. Put shortly: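 Compounds were tested at 15 concentrations in three independent runs. Dye-loaded CHRM1-CHO cells were exposed 5 min at room temperature before stimulation by acetylcholine added at 50nM. Intracellular calcium was read kinetically on FDSS for 3 min.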
% is set by controls: 0 for no effect and ±100 for the full control effect.

Sequence of Beta-2 adrenergic receptor (Homo sapiens) (P07550 whole entry, looked up): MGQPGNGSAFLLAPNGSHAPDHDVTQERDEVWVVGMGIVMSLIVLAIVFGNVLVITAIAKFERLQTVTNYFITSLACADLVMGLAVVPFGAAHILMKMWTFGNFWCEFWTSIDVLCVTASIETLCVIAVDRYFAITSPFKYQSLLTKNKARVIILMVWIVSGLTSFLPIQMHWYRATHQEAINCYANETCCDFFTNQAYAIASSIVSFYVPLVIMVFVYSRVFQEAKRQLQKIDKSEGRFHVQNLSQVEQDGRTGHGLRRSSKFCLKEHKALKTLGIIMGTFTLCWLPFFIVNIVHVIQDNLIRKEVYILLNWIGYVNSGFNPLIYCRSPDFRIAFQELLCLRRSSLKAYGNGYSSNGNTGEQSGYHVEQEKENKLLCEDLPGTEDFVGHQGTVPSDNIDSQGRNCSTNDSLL
Sequence of Muscarinic acetylcholine receptor M1 (Homo sapiens) (P11229 whole entry, looked up): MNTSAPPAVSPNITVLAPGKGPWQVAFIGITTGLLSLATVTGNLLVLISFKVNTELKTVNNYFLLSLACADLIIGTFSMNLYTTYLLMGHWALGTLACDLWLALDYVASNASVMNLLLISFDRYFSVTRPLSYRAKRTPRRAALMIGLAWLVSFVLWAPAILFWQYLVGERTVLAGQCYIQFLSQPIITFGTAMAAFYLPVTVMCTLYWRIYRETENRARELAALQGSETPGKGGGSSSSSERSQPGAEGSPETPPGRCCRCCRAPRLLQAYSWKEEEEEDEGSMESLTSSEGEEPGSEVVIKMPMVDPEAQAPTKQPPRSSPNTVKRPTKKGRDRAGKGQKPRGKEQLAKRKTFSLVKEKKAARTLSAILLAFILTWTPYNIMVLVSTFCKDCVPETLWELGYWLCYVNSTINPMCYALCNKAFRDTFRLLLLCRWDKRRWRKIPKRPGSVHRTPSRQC
Sequence of 5-hydroxytryptamine receptor 2A (Homo sapiens) (P28223 whole entry, looked up): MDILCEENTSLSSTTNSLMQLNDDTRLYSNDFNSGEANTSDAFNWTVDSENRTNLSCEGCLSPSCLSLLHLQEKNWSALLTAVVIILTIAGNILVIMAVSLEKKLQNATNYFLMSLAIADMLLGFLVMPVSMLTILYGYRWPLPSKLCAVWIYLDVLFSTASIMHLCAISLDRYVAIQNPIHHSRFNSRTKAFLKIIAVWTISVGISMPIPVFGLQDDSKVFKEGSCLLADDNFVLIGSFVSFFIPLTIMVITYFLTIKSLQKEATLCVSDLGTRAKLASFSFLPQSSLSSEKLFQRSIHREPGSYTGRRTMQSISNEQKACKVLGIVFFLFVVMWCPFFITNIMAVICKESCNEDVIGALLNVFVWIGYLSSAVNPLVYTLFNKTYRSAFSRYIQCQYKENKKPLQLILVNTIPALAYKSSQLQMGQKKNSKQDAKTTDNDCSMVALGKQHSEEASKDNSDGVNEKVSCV
Sequence of D(2) dopamine receptor (Homo sapiens) (P14416 whole entry, looked up): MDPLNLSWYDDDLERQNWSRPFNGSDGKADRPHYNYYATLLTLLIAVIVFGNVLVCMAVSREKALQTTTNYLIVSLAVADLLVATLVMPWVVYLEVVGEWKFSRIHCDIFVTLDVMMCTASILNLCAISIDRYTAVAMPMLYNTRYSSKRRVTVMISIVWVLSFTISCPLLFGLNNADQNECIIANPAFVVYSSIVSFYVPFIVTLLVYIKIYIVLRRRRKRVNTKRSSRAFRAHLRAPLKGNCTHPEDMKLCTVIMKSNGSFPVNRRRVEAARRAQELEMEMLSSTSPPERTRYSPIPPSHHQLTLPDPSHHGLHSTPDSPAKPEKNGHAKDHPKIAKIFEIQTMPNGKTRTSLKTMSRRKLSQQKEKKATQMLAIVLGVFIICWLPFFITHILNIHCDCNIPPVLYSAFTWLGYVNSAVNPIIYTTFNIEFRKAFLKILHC
Sequence of Gonadotropin-releasing hormone receptor (Homo sapiens) (P30968 whole entry, looked up): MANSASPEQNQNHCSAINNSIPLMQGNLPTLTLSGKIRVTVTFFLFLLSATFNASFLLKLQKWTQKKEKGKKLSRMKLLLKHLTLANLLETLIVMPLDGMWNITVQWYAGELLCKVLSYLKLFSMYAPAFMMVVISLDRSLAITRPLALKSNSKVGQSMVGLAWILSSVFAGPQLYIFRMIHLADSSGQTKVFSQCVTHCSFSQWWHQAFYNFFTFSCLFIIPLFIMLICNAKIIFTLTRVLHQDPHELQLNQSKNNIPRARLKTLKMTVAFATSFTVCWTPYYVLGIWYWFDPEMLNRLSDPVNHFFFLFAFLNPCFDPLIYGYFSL

`Clc1cccc(C(Cl)(Cl)Cl)n1`: the Potency entry in [1], in [2], in assay [3], in assay [4], in [5] and in assay [6] was “inactive” throughout. Also, the Potency entry in assay [7], in [8], in assay [9], in assay [10], in assay [11] and in assay [12] was “inactive” throughout. The Potency entry in assay [13], in assay [14], in assay [15], in [16], in assay [17] and in [18] was “inactive” in each case.

As for `OCCOCCO`, the Potency entry in assay [1], in [2], in [3], in assay [4], in [6] and in assay [7] was “inactive” in each case. The Potency result in [8], in assay [10], in assay [11], in assay [19], in [12] and in assay [13] was “inactive” in each case. Besides, the Potency result in [14], in [15], in assay [17] and in assay [18] was “inactive” in each case.

Regarding `CCCCCCCCCCCCCCCC[n+]1ccccc1`, the Potency in assay [1] was 29.8 µM (active) [middle of 4 runs]; in assay [3], 25.7 µM (active) and 38.9 µM (active) and 17.1 µM (active); in assay [6], 36.3 µM (active) and 40.2 µM (active) and inactive; in [7], 42.7 µM (active) and inactive; in [8] it was 45.8 µM (active) and inactive; in assay [18], “inactive and 60.3 µM (active)”. The Potency entry in [2], in [4], in assay [5], in assay [9], in [15] and in assay [16] was “inactive” throughout. Also, the Potency result in assay [17] is “inactive”.

With `C[N+](C)(C)C`, the Potency result in assay [1], in assay [2], in [3], in assay [4], in assay [5] and in [6] was “inactive” in each case. Also, the Potency entry in assay [7], in assay [8], in assay [9], in [10], in [11] and in assay [19] was “inactive” in each case. Moreover, the Potency entry in assay [14], in assay [15], in [16], in assay [17] and in assay [18] was “inactive” throughout. Also, the Potency in assay [12] was 22.1 µM (active).

As for `C=CCN(CC=C)C(=O)C(Cl)Cl`, the Potency entry in assay [1], in assay [2], in assay [3], in [4], in assay [5] and in assay [6] was “inactive” throughout. The Potency result in assay [7], in [8], in assay [9], in assay [10], in [19] and in assay [12] was “inactive” throughout. The Potency entry in assay [13], in assay [14], in assay [16], in assay [17] and in [18] was “inactive” in each case.

With `COc1ccc(N)cc1`, the Potency result in [1], in assay [3], in [4], in assay [5], in assay [6] and in assay [8] was “inactive” throughout. The Potency result in assay [9], in [10], in assay [11], in assay [19], in assay [12] and in [13] was “inactive” in each case. Further, the Potency result in [14], in [15], in assay [16], in assay [17] and in assay [18] was “inactive” in each case. In addition, the Potency result in [2] is “inactive and 68 µM (active)”.

Take `O=[N+]([O-])c1ccccc1O`: the Potency entry in [1], in assay [2], in assay [3], in assay [4], in assay [5] and in assay [7] was “inactive” throughout. Moreover, the Potency result in assay [8], in assay [9], in [10], in assay [11], in [19] and in assay [12] was “inactive” throughout. Further, the Potency result in [13], in assay [15], in assay [16], in assay [17] and in assay [18] was “inactive” each time.
